Measured values reported in PubChem BioAssay AID1159580 (chemical genetic matrix, 2015).
In all, about 5,500 compounds went through this assay and about 2,000 (36%) were called active. Roughly 18% stayed inconclusive and do not appear here. Rule as the data show it: active = normalized growth mostly below about 0.91 (no sharp cut-off); inconclusive = no clear call, values can overlap the other calls; inactive = mostly above about 0.92. This is one part of the list.

Experiment: chemical genetic growth profiling, strain panel (AID 1159580);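 also: tested at 20 µM; growth read once vehicle control cultures reached saturation at 30 °C; 1 = growth at the plate median or of vehicle wells; lower values mean less growth of the strain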
Settings: growth OD
[1] = S. cerevisiae deletion strains, locus YAR019C, strain CDC15, hits give low values
[2] = S. cerevisiae deletion strains, locus YBL105C, strain PKC1, hits give low values
[3] = S. cerevisiae deletion strains, locus YBR135W, strain CKS1, hits give low values
[4] = S. cerevisiae deletion strains, locus YBR136W, strain MEC1, hits give low values
[5] = S. cerevisiae deletion strains, locus YBR160W, strain CDC28, hits give low values
[6] = S. cerevisiae deletion strains, locus YDL017W, strain CDC7, hits give low values
[7] = S. cerevisiae deletion strains, locus YDL028C, strain MPS1, hits give low values
[8] = S. cerevisiae deletion strains, locus YDL101C, strain DUN1, hits give low values
[9] = S. cerevisiae deletion strains, locus YDL108W, strain KIN28, hits give low values
[10] = S. cerevisiae deletion strains, locus YDL132W, strain cdc53, hits give low values
[11] = S. cerevisiae deletion strains, locus YDL214C, strain PRR2, hits give low values
[12] = S. cerevisiae deletion strains, locus YDR052C, strain DBF4, hits give low values
[13] = S. cerevisiae deletion strains, locus YDR054C, strain cdc34, hits give low values
[14] = S. cerevisiae deletion strains, locus YDR226W, strain ADK1, hits give low values
[15] = S. cerevisiae deletion strains, locus YDR477W, strain SNF1, hits give low values
[16] = S. cerevisiae deletion strains, locus YER123W, strain YCK3, hits give low values
[17] = S. cerevisiae deletion strains, locus YER133W, strain GLC7, hits give low values
[18] = S. cerevisiae deletion strains, locus YFL009W, strain cdc4, hits give low values
[19] = S. cerevisiae deletion strains, locus YFL029C, strain CAK1, hits give low values
[20] = S. cerevisiae deletion strains, locus YFR003C, strain YPI1, hits give low values
[21] = S. cerevisiae deletion strains, locus YFR019W, strain FAB1, hits give low values
[22] = S. cerevisiae deletion strains, locus YFR028C, strain CDC14, hits give low values
[23] = S. cerevisiae deletion strains, locus YGR040W, strain KSS1, hits give low values
[24] = S. cerevisiae deletion strains, locus YGR052W, strain FMP48, hits give low values
[25] = S. cerevisiae deletion strains, locus YGR092W, strain DBF2, hits give low values
[26] = S. cerevisiae deletion strains, locus YHR030C, strain SLT2, hits give low values
[27] = S. cerevisiae deletion strains, locus YHR079C, strain IRE1, hits give low values
[28] = S. cerevisiae deletion strains, locus YHR082C, strain KSP1, hits give low values
[29] = S. cerevisiae deletion strains, locus YHR205W, strain SCH9, hits give low values
[30] = S. cerevisiae deletion strains, locus YIL147C, strain SLN1, hits give low values
[31] = S. cerevisiae deletion strains, locus YJL095W, strain BCK1, hits give low values
[32] = S. cerevisiae deletion strains, locus YJL128C, strain PBS2, hits give low values
[33] = S. cerevisiae deletion strains, locus YJL157C, strain FAR1, hits give low values
[34] = S. cerevisiae deletion strains, locus YJR016C, strain ILV3, hits give low values
[35] = S. cerevisiae deletion strains, locus YJR066W, strain TOR1 (second series), hits give low values
[36] = S. cerevisiae deletion strains, locus YJR066W, strain TOR1, hits give low values
[37] = S. cerevisiae deletion strains, locus YKL048C, strain ELM1, hits give low values
[38] = S. cerevisiae deletion strains, locus YKL067W, strain YNK1, hits give low values
[39] = S. cerevisiae deletion strains, locus YKL101W, strain HSL1, hits give low values
[40] = S. cerevisiae deletion strains, locus YKL193C, strain SDS22, hits give low values
[41] = S. cerevisiae deletion strains, locus YKL203C, strain TOR2, hits give low values
[42] = S. cerevisiae deletion strains, locus YLR113W, strain HOG1, hits give low values
[43] = S. cerevisiae deletion strains, locus YLR133W, strain CKI1, hits give low values
[44] = S. cerevisiae deletion strains, locus YLR403W, strain SFP1, hits give low values
[45] = S. cerevisiae deletion strains, locus YML070W, strain DAK1, hits give low values
[46] = S. cerevisiae deletion strains, locus YMR001C, strain CDC5, hits give low values
[47] = S. cerevisiae deletion strains, locus YMR205C, strain PFK2 (second series), hits give low values
[48] = S. cerevisiae deletion strains, locus YMR277W, strain FCP1, hits give low values
[49] = S. cerevisiae deletion strains, locus YNL006W, strain LST8, hits give low values
[50] = S. cerevisiae deletion strains, locus YNL020C, strain ARK1, hits give low values
[51] = S. cerevisiae deletion strains, locus YNL161W, strain CBK1, hits give low values
[52] = S. cerevisiae deletion strains, locus YNL183C, strain NPR1, hits give low values
[53] = S. cerevisiae deletion strains, locus YNL207W, strain RIO2, hits give low values
[54] = S. cerevisiae deletion strains, locus YNL222W, strain SSU72, hits give low values
[55] = S. cerevisiae deletion strains, locus YNL307C, strain MCK1 (second series), hits give low values
[56] = S. cerevisiae deletion strains, locus YOL078W, strain AVO1, hits give low values
[57] = S. cerevisiae deletion strains, locus YOL136C, strain PFK27, hits give low values
[58] = S. cerevisiae deletion strains, locus YOR061W, strain CKA2, hits give low values
[59] = S. cerevisiae deletion strains, locus YOR119C, strain RIO1, hits give low values
[60] = S. cerevisiae deletion strains, locus YOR231W, strain MKK1, hits give low values
[61] = S. cerevisiae deletion strains, locus YOR329C, strain SCD5, hits give low values
[62] = S. cerevisiae deletion strains, locus YPL031C, strain PHO85, hits give low values
[63] = S. cerevisiae deletion strains, locus YPL153C, strain RAD53, hits give low values
[64] = S. cerevisiae deletion strains, locus YPL204W, strain HRR25, hits give low values
[65] = S. cerevisiae deletion strains, locus YPL209C, strain IPL1, hits give low values
[66] = S. cerevisiae deletion strains, locus YPL256C, strain CLN2, hits give low values
[67] = S. cerevisiae deletion strains, locus YPR025C, strain CCL1, hits give low values
[68] = S. cerevisiae deletion strains, locus YPR106W, strain ISR1, hits give low values
[69] = S. cerevisiae deletion strains, locus YPR111W, strain DBF20, hits give low values
[70] = S. cerevisiae deletion strains, strain NNK1, hits give low values
[71] = S. cerevisiae deletion strains, strain TSCII, hits give low values
[72] = S. cerevisiae deletion strains, locus YAL013W, strain DEP1, hits give low values
[73] = S. cerevisiae deletion strains, locus YBR229C, strain ROT2, hits give low values
[74] = S. cerevisiae deletion strains, locus YDR150W, strain NUM1, hits give low values
[75] = S. cerevisiae deletion strains, locus YEL061C, strain CIN8, hits give low values
[76] = S. cerevisiae deletion strains, locus YGR078C, strain PAC10, hits give low values
[77] = S. cerevisiae deletion strains, locus YHR087W, strain rtc3, hits give low values
[78] = S. cerevisiae deletion strains, locus YJR043C, strain POL32, hits give low values
[79] = S. cerevisiae deletion strains, locus YJR075W, strain HOC1, hits give low values
[80] = S. cerevisiae deletion strains, locus YLR039C, strain RIC1, hits give low values
[81] = S. cerevisiae deletion strains, locus YLR058C, strain SHM2 (second series), hits give low values
[82] = S. cerevisiae deletion strains, locus YLR085C, strain ARP6, hits give low values
[83] = S. cerevisiae deletion strains, locus YLR262C, strain YPT6, hits give low values
[84] = S. cerevisiae deletion strains, locus YML094W, strain GIM5, hits give low values
[85] = S. cerevisiae deletion strains, locus YMR219W, strain ESC1, hits give low values
[86] = S. cerevisiae deletion strains, locus YMR263W, strain SAP30, hits give low values
[87] = S. cerevisiae deletion strains, locus YNL153C, strain GIM3, hits give low values
[88] = S. cerevisiae deletion strains, locus YNL298W, strain CLA4 (second series), hits give low values
[89] = S. cerevisiae deletion strains, locus YNL322C, strain KRE1, hits give low values
[90] = S. cerevisiae deletion strains, locus YNR030W, strain Alg12, hits give low values
[91] = S. cerevisiae deletion strains, locus YPL055C, strain LGE1, hits give low values
[92] = S. cerevisiae deletion strains, locus YPL241C, strain CIN2, hits give low values
[93] = S. cerevisiae deletion strains, locus YPR135W, strain CTF4, hits give low values
[94] = S. cerevisiae strains, strain wild type, hits give low values

Measured: normalized growth

N#C/C(=C\c1ccccc1Sc1ccc(Cl)cc1)S(=O)(=O)c1ccccn1
inactive: [1] 0.972 | [2] 0.968 | [3] 0.957 | [4] 0.966 | [5] 0.973 | [6] 0.982 | [7] 0.971 | [8] 0.963 | [9] 0.962 | [10] 0.959 | [11] 0.901 | [12] 0.98 | [13] 0.969 | [14] 0.968 | [15] 0.873 | [16] 0.88 | [17] 0.909 | [18] 0.967 | [19] 0.968 | [20] 0.97 | [21] 0.926 | [22] 0.962 | [23] 0.871 | [24] 0.883 | [25] 0.772 | [26] 0.858 | [27] 0.956 | [28] 0.939 | [29] 0.872 | [30] 0.97 | [31] 0.875 | [32] 0.925 | [33] 0.897 | [34] 0.971 | [35] 0.883 | [36] 0.938 | [37] 0.852 | [38] 0.9 | [39] 0.875 | [40] 0.961 | [41] 0.936 | [43] 0.889 | [44] 0.802 | [45] 0.886 | [46] 0.964 | [47] 0.908 | [48] 0.963 | [49] 0.959 | [50] 0.891 | [51] 0.968 | [52] 0.934 | [53] 0.968 | [54] 0.959 | [55] 0.877 | [56] 0.955 | [57] 0.846 | [58] 0.851 | [59] 0.939 | [60] 0.893 | [61] 0.969 | [62] 0.868 | [63] 0.904 | [64] 0.83 | [65] 0.968 | [66] 0.926 | [67] 0.961 | [68] 0.973 | [69] 0.942 | [70] 0.964 | [71] 0.956
active: [42] 0.821

CC(=O)OCc1ccc(/C=C(\C#N)S(=O)(=O)c2ccc(Cl)cc2)o1
inactive: [72] 1.01 | [73] 1.01 | [8] 1.01 | [74] 1.06 | [75] 1 | [76] 1.01 | [26] 0.923 | [77] 0.983 | [78] 1.04 | [79] 0.956 | S. cerevisiae deletion strains, locus YKL190W, strain CNB1, hits give low values 1.02 | [80] 0.992 | [81] 0.996 | [82] 0.923 | [83] 1.01 | [84] 0.993 | [85] 0.993 | [86] 1.06 | S. cerevisiae deletion strains, locus YMR307W, strain GAS1, hits give low values 0.869 | [87] 1.03 | [88] 1.01 | [89] 0.985 | [90] 0.985 | [91] 1.13 | [92] 0.98 | [93] 0.966 | [94] 1.02

N#C/C(=N/Nc1ccccc1Cl)S(=O)(=O)c1ccc(Cl)cc1
inactive: [1] 0.976 | [2] 0.97 | [3] 0.964 | [4] 0.968 | [5] 0.969 | [6] 0.976 | [7] 0.975 | [8] 0.978 | [9] 0.977 | [10] 0.971 | [11] 0.889 | [12] 0.966 | [13] 0.966 | [14] 0.974 | [15] 0.889 | [16] 0.882 | [17] 0.909 | [18] 0.968 | [19] 0.969 | [20] 0.973 | [21] 0.859 | [22] 0.95 | [23] 0.889 | [24] 0.869 | [25] 0.715 | [26] 0.916 | [27] 0.955 | [28] 0.918 | [29] 0.866 | [30] 0.968 | [31] 0.852 | [32] 0.944 | [33] 0.909 | [34] 0.974 | [35] 0.877 | [36] 0.962 | [37] 0.886 | [38] 0.911 | [39] 0.835 | [40] 0.976 | [41] 0.943 | [42] 0.877 | [43] 0.847 | [44] 0.811 | [45] 0.883 | [46] 0.969 | [47] 0.918 | [48] 0.973 | [49] 0.979 | [50] 0.828 | [51] 0.971 | [52] 0.94 | [53] 0.954 | [54] 0.977 | [55] 0.787 | [56] 0.968 | [57] 0.832 | [58] 0.851 | [59] 0.957 | [60] 0.895 | [61] 0.979 | [62] 0.856 | [63] 0.889 | [64] 0.814 | [65] 0.975 | [66] 0.939 | [67] 0.978 | [68] 0.966 | [69] 0.961 | [70] 0.952 | [71] 0.956

CC(=O)/C(=C\Nc1ncccn1)S(=O)(=O)c1ccc(Cl)cc1
inactive: [72] 1.01 | [73] 1 | S. cerevisiae deletion strains, locus YCL061C, strain MRC1, hits give low values 1 | [8] 1.01 | [74] 0.977 | [75] 1 | [76] 1 | S. cerevisiae deletion strains, locus YGR229C, strain SMI1, hits give low values 1 | [26] 0.822 | [77] 0.98 | S. cerevisiae deletion strains, locus YJL187C, strain SWE1, hits give low values 1 | [78] 1.05 | [79] 0.941 | [80] 0.927 | [81] 0.993 | [82] 0.918 | [83] 0.89 | [84] 0.97 | [85] 0.998 | [86] 0.987 | S. cerevisiae deletion strains, locus YNL128W, strain TEP1, hits give low values 1.01 | [87] 1.01 | [88] 0.954 | [89] 0.946 | [90] 0.975 | [91] 0.925 | [92] 0.98 | [93] 0.9 | [94] 1
